# DT40 TDP1 no CPT: qHTS for Inhibitors of human tyrosyl-DNA phosphodiesterase 1 (TDP1): qHTS in cells in absence of CPT; DT40 Tdp1-/- hTDP1 cells, no CPT, ATP luminescence, 48 h; Potency, µM (top dose mostly 46.2 µM), inactives show at the highest dose activity change, negative = growth inhibition, hits mostly inhibitors; hit rate 15% among 420,000; also: potency is read from the fitted curve at half-maximal effect; nearly all actives have a fitted effect of over 55% in size
#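 No-CPT arm: Tdp1-/-;hTDP1 DT40 cells (400/well) plus compounds, incubated ≥48 hr at 37 °C. Readout CellTiter-Glo luminescence.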
# HT1080NT lethal: kills 2HG-producing HT-1080-NT fibrosarcoma cells | HT-1080-NT fibrosarcoma viability, CellTiter-Glo ATP luminescence, 48 h | Potency, µM (top dose mostly 46.1 µM), without a hit: at the top dose activity, negative = less viability, most hits filed as cytotoxic | hit rate 1.6% among 360,000;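 also: NT is the 2HG producing partner of a matched IDH1 knockdown line; potency is read from the fitted curve at half-maximal effect; 0% = DMSO-treated cells and -100% = media-only wells without cells; nearly all actives have a fitted effect of over 55% in size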
#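 HT-1080-NT; 750 cells/well; 5% FBS RPMI; 48 h compound, 37 degrees C; CellTiter-Glo luminescence; curve fitting and curve-class assignment.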
# DT40 TDP1 CPT: growth inhibition of DT40 Tdp1-/-;hTDP1 cells with camptothecin (screen for TDP1 inhibitors). chicken DT40 Tdp1-/-;hTDP1 cells + 20 nM CPT, ATP luminescence, 48 h. Potency, µM (series often up to 46.2 µM), inactives show at the top dose activity change, negative = growth inhibition, hits mostly inhibitors. hit rate 12% among 420,000; also: potency is read from the fitted curve at half-maximal effect; nearly all actives have a fitted effect of over 55% in size
#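 Chicken DT40 Tdp1-/- cells complemented with human TDP1, 400 cells/well, exposed to compounds plus 20 nM camptothecin for at least 48 h at 37 C; viability read as ATP content by CellTiter-Glo luminescence.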
# IL1B secr inh: inflammasome signaling inhibition, IL-1 beta readout; hit rate 4.7% among 360,000; activity change, % at 57.5 µM; AID 743279; THP-1 LPS/ATP IL-1B secretion, AlphaLISA, 16 h; stronger effect = lower value; in the data active = activity change below about -50%; inconclusive = mostly about -30% to -49%
#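 THP-1 cells pretreated 1 hr with compounds (up to 57.5 uM final), then stimulated with LPS (250 ng/mL final) plus ATP (1.25 mM final); secreted IL-1B measured by AlphaLISA after 16 hr, decreased signal indicating inhibition.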
# HT1080 IDH1KD tx: toxicity to HT-1080 IDH1 knockdown cells (counter line); AID 686971; hit rate 2% among 360,000; Potency, µM (series often up to 46.1 µM), for the others: at the top dose activity, negative = toxicity, hits mostly cytotoxic; HT-1080 IDH1 knockdown viability, ATP luminescence, 48 h;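 also: potency is read from the fitted curve at half-maximal effect; 0% = DMSO wells and -100% = cell-free medium wells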
#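 IDH1KD HT-1080 cells, 750/well, RPMI + 5% FBS; compound pinned after 2 h settling; 48 h, 37 °C; CellTiter-Glo luminescence; % activity normalised to DMSO and no-cell wells; curves fitted, classed by r2 and efficacy.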
# The depositor's hits bear a star; u = inconclusive; x = no result shown. In the library only some 19% were active in any assay of this set; here they are far more common. Unless noted, calls follow the shape of the dose curve; as a rule, active = well fitted curve in the direction sought with a large enough effect; inconclusive = small, poorly fitted or top-dose-only effect, or another doubt; inactive = no such curve, though single readings can be large; an effect the other way counts as inactive or inconclusive. Unless noted, % is scaled to controls: 0 for no effect and ±100 for the full control effect.
SMILES,DT40 TDP1 no CPT,HT1080NT lethal,DT40 TDP1 CPT,IL1B secr inh,HT1080 IDH1KD tx
CCn1c(C(=O)N2CCC(C(=O)NCCc3ccccc3)CC2)cc2sccc21,26µM*,x,u,x,x
CCC(=O)N1CCc2cc(S(=O)(=O)NCc3ccc(C)cc3)ccc21,18µM*,x,23µM*,x,x
COc1ccccc1CN(Cc1cc2cc(C)cc(C)c2[nH]c1=O)Cc1nnnn1CC1CCCO1 (stereo not drawn),23µM*,u,u,0,u
COc1ccccc1OCc1cc(C(=O)N2CCCC(OCc3cccnc3)C2)no1 (stereo not drawn),u,5%,u,-13,0%
CN(CC(=O)Nc1cccc(F)c1)C(=O)CN1C(=O)NC2(CCCC2)C1=O,u,-5%,u,3,-1%
CN1CCN(C(=O)CCN2C(=O)/C(=C\c3ccccc3F)SC2=S)CC1,u,-13%,-104%,-51*,u
Cc1ccc2[nH]c(=O)c(CN(Cc3ccco3)S(=O)(=O)c3c(C)ccc4nsnc34)cc2c1,u,-4%,u,-58*,0%
Cc1ccc(C)c(N(CC(=O)NC2CCCC2)C(=O)c2csnn2)c1,9%,18%,6%,2,6%
CCCCOC(=O)C1=C(C)NC(=O)NC1c1cc2c(cc1Br)OCO2 (stereo not drawn),23µM*,-18%,23µM*,u,-7%

# From PubChem BioAssay
